# Potency and affinity values are given separately. Records with an inconclusive call do not appear. A call without a number means that no potency is given here. The source made the active and inactive calls.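 Rule for the calls: active = compound whose fitted half-maximal concentration stays within twice the top dose, with falling signal, in all three exposure times; inconclusive = mixed calls across exposure times, weak flat curves, or poor fits; inactive = inactive at every exposure time, including opposite-direction effects.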
# Assay: cytotoxicity in SR immunoblastic lymphoma cells – cell-based, CellTiter-Glo ATP luminescence, 8-48 h, dry powder, mechanism study for HRAS target identification, late-stage follow-up (AID 720608)
# Settings: SR lymphoma cells viability; series mostly up to 35 µM
structure (smiles),measurement,value
Cc1onc(C(=O)N2CCN(C(c3ccncc3)c3ccncc3)CC2)c1[N+](=O)[O-],outcome,inactive
